In PubChem BioAssay (NCI):
Compounds without any hit were thinned out: in the full panel of roughly 83,000, 20% have a hit.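 Percent growth is the endpoint: 0 to 100 indicates growth inhibition (40 means 60% inhibition), 0 means no net growth, and negative values indicate cell death.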 Values without a mark were called inactive. Calls of active or inactive are those of the source. Rule for the calls: active = growth percent below 10; inactive = the rest.

What was measured:
Test in all cases: NCI-60 one-dose screen, 48 h (100 = growth as untreated, 0 = no growth, -100 = all killed)
Details in all cases: 10 µM
[1] = system: NCI-H23 lung
[2] = system: NCI-H226 lung
[3] = system: NCI-H322M lung
[4] = system: HOP-62 NSCLC
[5] = system: NCI-H460 lung
[6] = system: HOP-92 NSCLC
[7] = system: NCI-H522 lung
[8] = system: 786-0 renal
[9] = system: COLO 205 colon
[10] = system: A549/ATCC NSCLC

| Structure (SMILES) | growth [1] | growth [2] | growth [3] | growth [4] | growth [5] | growth [6] | growth [7] | growth [8] | growth [9] | growth [10] |
| --- | --- | --- | --- | --- | --- | --- | --- | --- | --- | --- |
| C=C(C)[C@@H]1CC[C@]2(C)[C@H](CC=C3[C@@H]4CC(C)(C)CC[C@]4(C(=O)N4CCOCC4)CC[C@]32C)[C@@]1(C)CCCN | -82.2% (active) | -80.5% (active) | -98.9% (active) | -90.6% (active) | -77.5% (active) | -77.1% (active) | -91.6% (active) | -79.3% (active) | -92.8% (active) |  |
| Cc1cc(=O)oc2cc(OCCCCOc3ccc(/C=C/C(=O)Nc4cccc(Cl)c4)cc3)ccc12 | 57.2% | 35.9% | 87.4% | 54.9% | 54.4% | 50.9% | 60.3% | 54.7% | 62.3% |  |
| O=c1oc2ccccc2cc1-c1csc(N=Nc2c(O)[nH]c3ccc(Br)cc23)n1 | 61.5% | 58.4% | 92.9% | 40.2% | 106% | -7.7% (active) | 67.4% | 12.5% | 127% | 100% |
| O=C(NCCCCC(c1ccc(F)cc1)c1ccc(F)cc1)NCCCc1cccnc1 | 24% | 41.2% | 64.8% | 56.2% | 28.8% | 19.4% | 16.8% | 47.7% | -12.1% (active) |  |
| COc1cc2c3c(n(CCCNC(C)C)c(=O)c2cc1OC)-c1nc2c(cc1C3=O)OCO2 | 16.5% | -32.2% (active) | 60.3% | 5.84% (active) | -74.2% (active) | 66.5% | 50.9% | -78.3% (active) | -67.6% (active) |  |
| COc1ccc2c(c1)N=C(C(=O)O)/C2=C/c1sc(Nc2ccc(O)cc2)nc1O | 71.6% | 54.8% | 92.5% | 80.9% | 82.3% | 68.3% | 33.7% | 78.9% | 89.2% |  |
| COc1cccc(-c2nn(-c3ccccc3)cc2-c2ccnc(NCCCNC(=O)Nc3ccc(F)cc3)c2)c1 | 17% | 16.4% | 43.7% | 7.43% (active) | 15.2% | -25% (active) | -3.16% (active) | -11.3% (active) | -0.929% (active) |  |
| CC(=O)C1=C(C)NC(SCC(=O)Nc2ccc(S(=O)(=O)Nc3cc(C)on3)cc2)=NC1c1ccccc1 (centres undefined) | 102% | 117% | 102% | 105% | 98.3% | 132% | 100% | 102% | 122% |  |
| CC(=O)Nc1nc(-c2ccc(N3CCN(C)CC3)c(NS(=O)(=O)c3ccc(C(F)(F)F)cc3)c2)cs1 | 55.8% | 40.1% | 88.2% | 63.7% | 31.3% | 9.58% (active) | 11.4% | -62.5% (active) | 36% |  |
| Cc1ccc(CSc2nc(Cl)c(C#N)c(-c3ccc(F)cc3)n2)cc1 | 87.8% | 53.5% | 86.7% | 96.4% | 86.5% | 54.6% | 62.5% | 78.7% | 77.3% |  |
| CCOC(=O)N/C(=C1/OCCN1C)[P+](c1ccccc1)(c1ccccc1)c1ccccc1 | 85.8% | 93.1% | 89.9% | 97.6% | 86.7% | 59.1% | 54.2% | 101% | 41.3% |  |
| COc1nccnc1NS(=O)(=O)c1ccc(NC2=C(Cl)C(=O)c3nc(C)ccc3C2=O)cc1 | 83.7% | 93.4% | 101% | 101% | 118% | 116% | 88% | 99.9% | 134% |  |
| COc1ccc(C(=O)Nc2ccc(-c3ccc4c(c3)NC(=O)/C4=C\c3ccc[nH]3)cc2)cc1 | 41.5% | -4.15% (active) | 86.6% | 63.1% | 14.9% | 97.5% | 64.2% | 20.4% | 48.1% |  |
| CC(=O)NS(=O)(=O)c1ccc(NC(=O)CSC2=NC(c3ccccc3)C(C(C)=O)=C(C)N2)cc1 (centres undefined) | 97.5% | 109% | 105% | 103% | 121% | 134% | 98.4% | 103% | 126% |  |
| O=C(c1ccc(Cl)cc1)C1[C@H](c2ccc(Br)cc2)[C@@H](c2ccccc2)NC12C(=O)Nc1ccccc12 (some centres undefined) | -35.9% (active) | -72.4% (active) | 19.9% | -18.9% (active) | -33.8% (active) | -18% (active) | -4.55% (active) | -4.41% (active) | -88.9% (active) |  |
| O=C1CCC(N2Cc3cc(CC(=O)Nc4ccc(N5CCCCC5)cc4)ccc3C2=O)C(=O)N1 (centres undefined) | 93.8% | 16.3% | 56.6% | 23.5% | 98.6% | -5.24% (active) |  | 42.5% | 37.5% | 68.3% |
| CC1(C)[C@@H](NCO)CC[C@]2(C)[C@H]3C(=O)C=C4[C@@H]5C[C@](C)(CO)CC[C@]5(C)CC[C@@]4(C)[C@]3(C)CC[C@@H]12 | 66.5% | 68% | 63.1% | 85.2% | 0.687% (active) | 52% | 72.7% | 42.8% | 24.6% |  |
| Cc1ccc(-c2nc(Nc3ccccc3C(=O)O)c3ccccc3n2)cc1 | -4.11% (active) | 15.3% | 33.8% | 28.3% | -9.44% (active) | -19.5% (active) | 33.2% | 18.7% | 80.9% |  |
| N#Cc1c(-c2ccc(F)cc2)nc(SCc2ccc(F)cc2)nc1N1CCOCC1 | 71.8% | 48.4% | 78.4% | 24.3% | 73.9% | 34.3% | 55% | 24.7% | 97.7% |  |
| COc1ccc([C@H]2C(C(=O)c3ccc(Cl)cc3)C3(N[C@@H]2c2ccccc2)C(=O)Nc2ccc(Br)cc23)cc1 (some centres undefined) | -47.4% (active) | -42.5% (active) | 21.6% | -8.82% (active) | -44.4% (active) | -20.6% (active) | 6.07% (active) | -17.5% (active) | -92% (active) |  |
| COc1cc(/C=C/C(=O)c2ccc(NC(=O)CSc3nnc(-c4c[nH]c5ccccc45)n3-c3ccccc3)cc2)cc(OC)c1OC | 47.7% | 69.9% | 90.5% | 101% | 91.2% | 105% | 90.5% | 96.1% | 102% |  |
| NC(=Nc1ccc(OCCCCCCCCn2ccnn2)cc1)c1ccccc1 | 20.1% |  | 60.3% | 18.2% |  | 74.2% |  | 45.7% |  | 24.4% |
| O=C1NC(=NC2CCCCCC2)N/C1=C\c1ccc2ncoc2c1 | 19.2% | 14.9% | 24.5% | 36.8% | 20.2% | 51.3% |  | 40.6% | 9.19% (active) | 17% |
| CCOP(=O)(OCC)O[C@H]1CC[C@]2(C)[C@H]3CC[C@@H]4[C@@H]([C@](C)(O)CCC=C(C)C)CC[C@@]4(C)[C@]3(C)CC[C@H]2C1(C)C | 15.4% | 20.9% | 74.1% | 57.3% | 11.2% | 2.88% (active) |  | 23.3% | -33% (active) | 22.1% |
| C/C(=N\NC(N)=S)c1ccc(Nc2nc(SC(C)C)nc(-c3ccccc3)c2C#N)cc1 | 52.5% | 27.5% | 74.3% | 34.4% | 41.7% | -11.1% (active) |  | 18.2% | 92.5% | 53.7% |
| COc1ccc(CN2[C@H](C(=O)NCc3ccc(C(=O)NO)cc3)Cc3c([nH]c4ccccc34)[C@H]2C2CC2)cc1 | 52.3% | 55.8% | 59.4% | 63.1% | 33.6% | 40.1% |  | 61.7% | 47.3% |  |
| O=C(N/C(=C1/OCCN1Cc1ccccc1)[P+](c1ccccc1)(c1ccccc1)c1ccccc1)c1ccccc1 | -5.42% (active) | -5.51% (active) | 58.7% | 44.8% | 3.22% (active) | -16.5% (active) |  | 4.98% (active) | 4.11% (active) | 47.6% |
| COc1ccc(C(=O)Nc2sc3c(c2C#N)CCC(=O)C3)cc1C(F)(F)F |  | 6.58% (active) | 85.9% | -9.95% (active) | 0.213% (active) | -30.9% (active) | -64.4% (active) | 7.91% (active) | -89.1% (active) | 25.5% |
